From ChEMBL document CHEMBL1961873, “Compounds: GSK PKIS; Assays: Nanosyn kinase panel” (2012) come the findings set out here.

In test [1] the target is High affinity nerve growth factor receptor (Homo sapiens) (UniProt P04629). Conditions: at 1 µM.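 Further: each value is the mean percent inhibition of TRKA.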
Test [2] addresses BDNF/NT-3 growth factors receptor (Homo sapiens) (UniProt Q16620). The following applies: at 0.1 µM.
Test [3] shares this target. Conditions: at 1 µM.
Test [4] deals with NT-3 growth factor receptor (Homo sapiens) (UniProt Q16288). Conditions: at 0.1 µM.
Test [5] shares this target. Conditions: at 1 µM.
For test [6], the target named is T1, Tyrosine-protein kinase TXK (Homo sapiens) (UniProt P42681).
T1 sequence (whole entry): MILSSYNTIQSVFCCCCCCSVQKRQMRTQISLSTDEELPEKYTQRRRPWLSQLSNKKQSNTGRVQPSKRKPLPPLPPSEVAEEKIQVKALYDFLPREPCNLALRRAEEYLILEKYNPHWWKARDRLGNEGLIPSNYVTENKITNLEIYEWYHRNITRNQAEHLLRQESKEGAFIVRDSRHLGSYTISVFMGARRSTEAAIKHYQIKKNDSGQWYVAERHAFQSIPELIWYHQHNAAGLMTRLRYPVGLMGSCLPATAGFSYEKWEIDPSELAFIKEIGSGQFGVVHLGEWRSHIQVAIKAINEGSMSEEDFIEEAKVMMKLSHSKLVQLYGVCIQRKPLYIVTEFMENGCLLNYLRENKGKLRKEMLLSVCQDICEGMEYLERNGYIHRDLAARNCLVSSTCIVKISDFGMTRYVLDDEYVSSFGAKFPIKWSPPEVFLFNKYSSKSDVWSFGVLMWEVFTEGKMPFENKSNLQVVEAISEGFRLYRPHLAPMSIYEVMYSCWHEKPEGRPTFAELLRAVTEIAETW
The following applies: at 0.1 µM.

Test [7] concerns the target T1, Tyrosine-protein kinase TXK (Homo sapiens). The following applies: at 1 µM.
The target of test [8] is Non-receptor tyrosine-protein kinase TYK2 (Homo sapiens) (UniProt P29597). The following applies: at 0.1 µM.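 Further: each value is a mean of the inhibition readings.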
In test [9] the target is T2, Dual specificity protein kinase TTK (Homo sapiens) (UniProt P33981).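 Further: reported figures are mean TTK inhibition at 1 µM.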
T2 sequence (whole entry): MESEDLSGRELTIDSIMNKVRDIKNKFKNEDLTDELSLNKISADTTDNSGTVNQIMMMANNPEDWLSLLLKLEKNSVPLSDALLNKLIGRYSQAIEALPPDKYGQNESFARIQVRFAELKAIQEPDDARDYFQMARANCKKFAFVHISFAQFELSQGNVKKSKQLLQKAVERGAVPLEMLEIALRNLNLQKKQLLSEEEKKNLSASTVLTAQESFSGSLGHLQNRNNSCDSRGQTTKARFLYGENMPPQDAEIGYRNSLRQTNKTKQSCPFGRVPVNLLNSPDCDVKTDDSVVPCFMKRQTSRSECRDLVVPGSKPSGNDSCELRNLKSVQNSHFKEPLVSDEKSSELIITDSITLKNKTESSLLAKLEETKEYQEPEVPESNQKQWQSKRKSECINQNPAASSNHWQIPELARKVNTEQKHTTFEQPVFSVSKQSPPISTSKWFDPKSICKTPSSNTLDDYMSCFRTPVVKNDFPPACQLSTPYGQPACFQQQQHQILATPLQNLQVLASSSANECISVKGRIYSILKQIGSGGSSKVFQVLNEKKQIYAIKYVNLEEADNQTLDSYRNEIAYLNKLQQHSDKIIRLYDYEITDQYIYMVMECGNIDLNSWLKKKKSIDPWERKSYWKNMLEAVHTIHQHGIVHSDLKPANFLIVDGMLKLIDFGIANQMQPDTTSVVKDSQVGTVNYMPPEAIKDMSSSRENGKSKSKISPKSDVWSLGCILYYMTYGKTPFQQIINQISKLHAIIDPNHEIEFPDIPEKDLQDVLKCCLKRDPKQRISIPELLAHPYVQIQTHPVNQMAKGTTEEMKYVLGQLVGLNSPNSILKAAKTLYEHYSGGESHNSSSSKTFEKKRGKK
The following applies: at 1 µM.

The target of test [10] is T3, Aurora kinase A (Homo sapiens) (UniProt O14965).
T3 sequence (whole entry): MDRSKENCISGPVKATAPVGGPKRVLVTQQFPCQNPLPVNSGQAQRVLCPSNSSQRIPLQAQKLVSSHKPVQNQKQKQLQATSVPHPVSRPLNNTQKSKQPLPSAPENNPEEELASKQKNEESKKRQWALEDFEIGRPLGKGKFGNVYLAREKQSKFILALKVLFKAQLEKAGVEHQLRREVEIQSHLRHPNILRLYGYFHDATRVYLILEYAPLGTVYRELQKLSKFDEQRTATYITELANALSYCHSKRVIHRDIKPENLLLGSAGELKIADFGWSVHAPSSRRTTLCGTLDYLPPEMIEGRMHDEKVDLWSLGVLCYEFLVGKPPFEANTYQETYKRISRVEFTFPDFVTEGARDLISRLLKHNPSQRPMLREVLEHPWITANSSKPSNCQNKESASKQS
Conditions: at 0.1 µM.

For test [11], the target named is T3, Aurora kinase A (Homo sapiens). The following applies: at 1 µM.
Test [12] deals with Aurora kinase B (Homo sapiens) (UniProt Q96GD4). The following applies: at 0.1 µM.
The target is the same in test [13]. The following applies: at 1 µM.
In test [14] the target is T4, Aurora kinase C (Homo sapiens) (UniProt Q9UQB9).
T4 sequence (whole entry): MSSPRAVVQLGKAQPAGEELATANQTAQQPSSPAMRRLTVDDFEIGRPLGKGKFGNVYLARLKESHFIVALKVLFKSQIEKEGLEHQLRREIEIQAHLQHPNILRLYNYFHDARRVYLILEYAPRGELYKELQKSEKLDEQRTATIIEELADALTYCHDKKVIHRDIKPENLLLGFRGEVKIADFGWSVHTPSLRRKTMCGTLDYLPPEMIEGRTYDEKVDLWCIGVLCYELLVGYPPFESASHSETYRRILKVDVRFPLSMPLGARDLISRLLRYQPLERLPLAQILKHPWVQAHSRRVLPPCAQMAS
Conditions: at 0.1 µM.

In test [15] the target is T4, Aurora kinase C (Homo sapiens). The following applies: at 1 µM.
Test [16] has as its target Serine/threonine-protein kinase 10 (Homo sapiens) (UniProt O94804). The following applies: at 0.1 µM.
Test [17] shares this target. The following applies: at 1 µM.
The target in test [18] is T5, Mitogen-activated protein kinase kinase kinase kinase 2 (Homo sapiens) (UniProt Q12851).
T5 sequence (whole entry): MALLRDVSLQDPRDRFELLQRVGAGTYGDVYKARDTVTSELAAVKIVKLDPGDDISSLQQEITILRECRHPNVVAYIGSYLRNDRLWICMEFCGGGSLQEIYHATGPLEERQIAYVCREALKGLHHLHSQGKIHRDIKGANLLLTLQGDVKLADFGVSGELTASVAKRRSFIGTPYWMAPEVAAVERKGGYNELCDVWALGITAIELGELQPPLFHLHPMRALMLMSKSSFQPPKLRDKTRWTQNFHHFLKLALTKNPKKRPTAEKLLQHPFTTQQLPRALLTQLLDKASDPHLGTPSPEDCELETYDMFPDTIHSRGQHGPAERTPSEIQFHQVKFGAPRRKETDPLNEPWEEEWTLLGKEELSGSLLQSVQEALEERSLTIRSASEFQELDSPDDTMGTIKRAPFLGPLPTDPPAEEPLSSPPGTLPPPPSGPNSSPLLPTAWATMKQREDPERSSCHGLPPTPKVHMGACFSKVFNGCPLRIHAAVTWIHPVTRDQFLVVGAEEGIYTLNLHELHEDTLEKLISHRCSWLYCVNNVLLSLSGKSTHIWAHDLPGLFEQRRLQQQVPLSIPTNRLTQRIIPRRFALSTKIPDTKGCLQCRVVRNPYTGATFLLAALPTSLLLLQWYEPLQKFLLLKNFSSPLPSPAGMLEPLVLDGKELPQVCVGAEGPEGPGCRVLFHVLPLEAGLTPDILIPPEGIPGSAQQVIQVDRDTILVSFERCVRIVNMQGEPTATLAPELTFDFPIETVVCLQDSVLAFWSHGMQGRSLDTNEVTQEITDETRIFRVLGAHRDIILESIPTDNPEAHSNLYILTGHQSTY
Conditions: at 0.1 µM.

In test [19] the target is T5, Mitogen-activated protein kinase kinase kinase kinase 2 (Homo sapiens). The following applies: at 1 µM.
The target of test [20] is Mitogen-activated protein kinase kinase kinase kinase 4 (Homo sapiens) (UniProt O95819). Conditions: at 0.1 µM.

In general, inhibition refers to the change of the read-out against control, counted positive when it falls.

Sequence of Aurora kinase B (Homo sapiens) (Q96GD4 whole entry): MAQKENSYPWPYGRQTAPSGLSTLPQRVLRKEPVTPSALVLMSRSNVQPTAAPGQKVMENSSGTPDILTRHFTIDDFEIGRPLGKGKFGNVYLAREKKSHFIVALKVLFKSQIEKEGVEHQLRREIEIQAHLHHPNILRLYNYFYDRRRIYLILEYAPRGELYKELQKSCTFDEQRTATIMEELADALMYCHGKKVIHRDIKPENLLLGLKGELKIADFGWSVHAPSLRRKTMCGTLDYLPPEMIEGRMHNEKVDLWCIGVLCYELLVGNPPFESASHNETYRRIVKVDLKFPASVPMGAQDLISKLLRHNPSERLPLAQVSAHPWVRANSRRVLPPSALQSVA
Sequence of NT-3 growth factor receptor (Homo sapiens) (Q16288 32-839 limits assumed): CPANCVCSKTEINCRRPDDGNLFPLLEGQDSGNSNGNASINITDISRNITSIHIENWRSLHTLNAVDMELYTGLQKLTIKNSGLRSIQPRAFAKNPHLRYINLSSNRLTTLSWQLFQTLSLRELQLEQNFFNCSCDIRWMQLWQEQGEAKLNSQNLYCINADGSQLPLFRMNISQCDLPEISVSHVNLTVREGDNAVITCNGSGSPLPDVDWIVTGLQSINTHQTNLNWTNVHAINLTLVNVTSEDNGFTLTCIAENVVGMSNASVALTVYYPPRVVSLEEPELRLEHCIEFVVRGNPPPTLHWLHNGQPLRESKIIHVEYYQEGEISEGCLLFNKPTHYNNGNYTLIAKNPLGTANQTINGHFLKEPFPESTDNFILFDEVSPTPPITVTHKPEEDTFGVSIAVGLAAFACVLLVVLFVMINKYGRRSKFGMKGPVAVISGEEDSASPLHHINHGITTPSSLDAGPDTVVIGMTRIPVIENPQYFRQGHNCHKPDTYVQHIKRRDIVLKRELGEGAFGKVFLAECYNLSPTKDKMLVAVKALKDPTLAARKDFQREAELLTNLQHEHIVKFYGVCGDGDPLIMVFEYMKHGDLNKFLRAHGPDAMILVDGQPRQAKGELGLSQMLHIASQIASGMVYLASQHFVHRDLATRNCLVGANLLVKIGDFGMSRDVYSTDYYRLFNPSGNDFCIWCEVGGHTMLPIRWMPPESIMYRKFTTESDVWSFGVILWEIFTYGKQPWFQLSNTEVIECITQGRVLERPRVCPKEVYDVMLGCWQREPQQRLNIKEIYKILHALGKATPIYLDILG
Sequence of BDNF/NT-3 growth factors receptor (Homo sapiens) (Q16620 32-822 limits assumed): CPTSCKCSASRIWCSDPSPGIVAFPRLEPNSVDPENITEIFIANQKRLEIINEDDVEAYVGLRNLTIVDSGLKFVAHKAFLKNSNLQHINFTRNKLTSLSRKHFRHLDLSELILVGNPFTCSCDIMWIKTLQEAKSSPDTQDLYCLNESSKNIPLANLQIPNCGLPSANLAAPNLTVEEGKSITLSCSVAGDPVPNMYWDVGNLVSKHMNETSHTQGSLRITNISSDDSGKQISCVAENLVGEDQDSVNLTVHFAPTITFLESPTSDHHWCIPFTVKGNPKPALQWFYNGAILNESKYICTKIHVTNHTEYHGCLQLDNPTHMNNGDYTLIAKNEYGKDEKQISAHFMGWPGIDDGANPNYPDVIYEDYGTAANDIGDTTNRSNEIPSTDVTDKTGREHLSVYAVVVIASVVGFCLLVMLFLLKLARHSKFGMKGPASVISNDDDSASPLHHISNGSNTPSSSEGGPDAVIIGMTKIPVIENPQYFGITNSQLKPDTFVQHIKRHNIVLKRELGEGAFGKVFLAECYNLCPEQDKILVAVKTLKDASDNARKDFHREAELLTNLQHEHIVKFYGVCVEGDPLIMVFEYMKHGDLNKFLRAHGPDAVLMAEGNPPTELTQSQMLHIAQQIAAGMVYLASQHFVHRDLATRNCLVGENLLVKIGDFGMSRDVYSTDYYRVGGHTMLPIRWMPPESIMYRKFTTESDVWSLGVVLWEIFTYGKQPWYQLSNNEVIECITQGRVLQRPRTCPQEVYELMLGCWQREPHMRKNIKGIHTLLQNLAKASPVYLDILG
Sequence of Non-receptor tyrosine-protein kinase TYK2 (Homo sapiens) (P29597 whole entry): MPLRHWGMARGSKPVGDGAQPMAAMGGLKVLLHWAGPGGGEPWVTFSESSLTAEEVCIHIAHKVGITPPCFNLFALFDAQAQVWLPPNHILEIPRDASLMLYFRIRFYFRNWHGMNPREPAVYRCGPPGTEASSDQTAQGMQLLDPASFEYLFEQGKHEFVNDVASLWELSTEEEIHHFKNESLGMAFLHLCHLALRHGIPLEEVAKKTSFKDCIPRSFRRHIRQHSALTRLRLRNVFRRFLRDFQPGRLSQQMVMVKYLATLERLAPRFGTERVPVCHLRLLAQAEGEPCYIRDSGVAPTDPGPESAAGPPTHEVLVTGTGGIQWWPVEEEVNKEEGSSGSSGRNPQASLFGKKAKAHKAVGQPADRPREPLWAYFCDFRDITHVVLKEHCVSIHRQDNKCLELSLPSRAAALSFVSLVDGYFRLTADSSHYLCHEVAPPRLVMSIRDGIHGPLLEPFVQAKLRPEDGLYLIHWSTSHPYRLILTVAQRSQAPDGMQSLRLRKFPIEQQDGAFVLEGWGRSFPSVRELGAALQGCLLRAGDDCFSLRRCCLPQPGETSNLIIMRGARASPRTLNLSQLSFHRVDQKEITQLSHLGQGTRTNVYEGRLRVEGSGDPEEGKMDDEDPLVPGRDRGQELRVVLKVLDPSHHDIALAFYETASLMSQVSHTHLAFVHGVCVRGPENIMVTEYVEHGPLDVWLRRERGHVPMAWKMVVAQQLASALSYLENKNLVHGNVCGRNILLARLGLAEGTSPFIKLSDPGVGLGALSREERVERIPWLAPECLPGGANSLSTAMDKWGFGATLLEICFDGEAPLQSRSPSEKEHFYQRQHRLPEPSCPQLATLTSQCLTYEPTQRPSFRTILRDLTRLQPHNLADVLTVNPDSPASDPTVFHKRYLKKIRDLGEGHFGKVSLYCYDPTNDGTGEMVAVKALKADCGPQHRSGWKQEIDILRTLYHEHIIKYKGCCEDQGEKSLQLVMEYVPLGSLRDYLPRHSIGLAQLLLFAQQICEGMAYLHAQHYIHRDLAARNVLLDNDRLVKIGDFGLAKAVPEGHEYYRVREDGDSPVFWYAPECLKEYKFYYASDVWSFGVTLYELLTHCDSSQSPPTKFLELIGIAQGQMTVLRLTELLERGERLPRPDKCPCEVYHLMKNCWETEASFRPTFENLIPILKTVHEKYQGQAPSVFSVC
Sequence of High affinity nerve growth factor receptor (Homo sapiens) (P04629 33-796 limits assumed): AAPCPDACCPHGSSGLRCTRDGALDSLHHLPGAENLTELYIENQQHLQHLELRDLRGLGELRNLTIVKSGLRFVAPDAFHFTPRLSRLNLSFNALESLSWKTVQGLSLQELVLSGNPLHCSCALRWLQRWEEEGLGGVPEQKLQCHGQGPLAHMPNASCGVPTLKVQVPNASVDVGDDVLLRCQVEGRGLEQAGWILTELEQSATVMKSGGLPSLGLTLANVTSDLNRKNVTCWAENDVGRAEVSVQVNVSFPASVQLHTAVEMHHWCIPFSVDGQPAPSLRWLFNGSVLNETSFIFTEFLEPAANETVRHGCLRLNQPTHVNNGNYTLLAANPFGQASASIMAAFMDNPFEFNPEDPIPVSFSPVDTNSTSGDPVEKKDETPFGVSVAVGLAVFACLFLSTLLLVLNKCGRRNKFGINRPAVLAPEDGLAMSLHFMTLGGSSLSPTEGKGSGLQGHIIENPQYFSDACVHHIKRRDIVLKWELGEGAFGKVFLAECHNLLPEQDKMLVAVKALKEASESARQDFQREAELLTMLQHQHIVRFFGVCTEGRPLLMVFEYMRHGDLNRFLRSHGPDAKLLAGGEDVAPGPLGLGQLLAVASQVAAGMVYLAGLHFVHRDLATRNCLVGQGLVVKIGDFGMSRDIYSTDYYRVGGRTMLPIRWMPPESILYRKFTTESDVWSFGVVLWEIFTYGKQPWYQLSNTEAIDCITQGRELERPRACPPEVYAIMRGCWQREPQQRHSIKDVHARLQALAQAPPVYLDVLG
Sequence of Serine/threonine-protein kinase 10 (Homo sapiens) (O94804 whole entry, looked up): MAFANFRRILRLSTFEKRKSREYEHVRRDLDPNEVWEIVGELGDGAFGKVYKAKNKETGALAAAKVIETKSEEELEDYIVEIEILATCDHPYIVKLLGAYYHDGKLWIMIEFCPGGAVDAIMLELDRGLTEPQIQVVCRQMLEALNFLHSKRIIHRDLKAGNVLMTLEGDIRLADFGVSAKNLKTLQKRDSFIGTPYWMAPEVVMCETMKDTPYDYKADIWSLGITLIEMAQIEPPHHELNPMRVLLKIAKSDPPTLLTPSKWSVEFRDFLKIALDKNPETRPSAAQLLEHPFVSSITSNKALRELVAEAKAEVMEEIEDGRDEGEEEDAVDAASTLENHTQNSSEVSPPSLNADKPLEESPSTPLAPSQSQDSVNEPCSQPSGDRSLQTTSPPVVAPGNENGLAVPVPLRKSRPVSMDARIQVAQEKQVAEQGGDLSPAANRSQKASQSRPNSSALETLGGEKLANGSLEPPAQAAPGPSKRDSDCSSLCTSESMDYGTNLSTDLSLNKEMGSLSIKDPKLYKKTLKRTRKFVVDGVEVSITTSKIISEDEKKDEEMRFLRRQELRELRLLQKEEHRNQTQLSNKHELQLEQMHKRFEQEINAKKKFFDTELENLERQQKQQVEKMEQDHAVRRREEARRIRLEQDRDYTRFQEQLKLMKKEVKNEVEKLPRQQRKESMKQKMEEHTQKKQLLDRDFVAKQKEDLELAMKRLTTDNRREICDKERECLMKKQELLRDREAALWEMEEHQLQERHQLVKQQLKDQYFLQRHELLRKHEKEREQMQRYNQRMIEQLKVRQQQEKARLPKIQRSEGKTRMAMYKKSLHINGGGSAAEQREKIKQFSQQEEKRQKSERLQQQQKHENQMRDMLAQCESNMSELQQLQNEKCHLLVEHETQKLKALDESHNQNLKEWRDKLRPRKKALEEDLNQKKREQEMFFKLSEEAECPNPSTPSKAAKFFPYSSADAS

Regarding `O=C(Nc1n[nH]c2cc(-c3ccc(F)cc3)ccc12)C1CC1`, the inhibition in [1] was 4.23%; in test [2] it was 2.53%; in test [3], 5.87%; in [4], 2.91%; in test [5], 7.26%; in [6], 2.11%. Further, the inhibition was 3.11% in [7]; -5.76% in test [8]; 3.14% in [9]; 2.98% in test [10]; 12.8% in test [11]; 2.7% in test [12]. Also, the inhibition was found to be 6.25% in test [13]; 0.6% in test [14]; 6.95% in [15]; 3.84% in test [16]; 8.91% in test [17]; 1.48% in [18]. The figures for the inhibition in test [19] and in test [20] were 5.08% and 20.1%, respectively.
Consider `CN(C)CCOc1ccc(-c2nc(-c3ccncc3)c(-c3ccc4c(c3)CC/C4=N\O)[nH]2)cc1`, for which the inhibition in test [1] was 0.58%; in test [2], 1.83%; in test [3], 3.37%; in test [4] it was 1.52%; in test [5], 2.87%; in test [6], 2.32%. For the same compound, the inhibition in [7] is 3.33%; in test [8] it was -2.09%; in [9], 7.21%; in test [10] it was 1.33%; in test [11] it was 12%; in test [12] it was 1.63%. Moreover, the inhibition was 6.16% in [13]; 1.74% in [14]; -1.31% in test [15]; 22.1% in test [16]; 69.2% in test [17]; 0.69% in [18]. Moreover, the inhibition amounted to 3.44% in test [19] and 9.59% in test [20].
Take `CS(=O)(=O)CCNCc1coc(-c2ccc3ncnc(Nc4ccc(OCc5ccccc5)cc4)c3c2)c1`: the inhibition is 4.8% in [1]; 2% in test [2]; 4.13% in [3]; 2.96% in test [4]; 4.88% in [5]; 4.16% in test [6]. For the same compound, the inhibition was 3.86% in test [7]; 1.95% in [8]; 2.54% in test [9]; 2.4% in test [10]; 4.78% in test [11]; 1.47% in [12]. In addition, the inhibition in test [13] amounted to 9.78%; in test [14] it was 1.46%; in [15], 8.58%; in [16] it was 8.03%; in test [17] it was 6.21%; in test [18] it was 0.9%. Moreover, the inhibition worked out at 3.83% in [19] and 3.41% in test [20].
In the case of `O=C(O[C@H]1CN[C@H](C#Cc2cc3ncnc(Nc4ccc(Cc5ccccc5)cc4)c3s2)C1)N1CCOCC1`, the inhibition was -3.47% in test [1]; 0.67% in [2]; 1.13% in [3]; -0.77% in test [4]; -1.7% in [5]; -0.97% in test [6]. The inhibition in test [7] is 1.36%; in test [8] it was -1.59%; in test [9] it was 1.6%; in test [10], 0%; in [11], 1.29%; in test [12], 1.27%. Moreover, the inhibition in [13] was 2.04%; in test [14] it was -0.18%; in test [15], 5.53%; in [16] it was 3.08%; in [17], 7.29%; in test [18], 0.39%. Also, the results for the inhibition in test [19] and in test [20] were 0.86% and -0.42%, respectively.
Consider `COc1ccc(-c2cc(-c3c[nH]nc3-c3ccccn3)ccn2)cc1`, for which the inhibition amounted to 3.12% in test [1]; 3.7% in test [2]; 3.9% in test [3]; 3.2% in test [4]; 5.62% in test [5]; 1.77% in test [6]. In addition, the inhibition in test [7] was 3.18%; in test [8] it was -6.95%; in test [9] it was 10.5%; in test [10] it was 3.7%; in test [11], 5.58%; in test [12], 4.41%. The inhibition is 5.71% in test [13]; 2.12% in test [14]; -1.66% in test [15]; 5.75% in test [16]; 8.57% in [17]; 1.74% in test [18]. Further, the inhibition in test [19] was 2.15%; in test [20], 35.5%.
With `COc1cccc(-n2ncc3c(N/N=C/c4ccc(F)cc4)ncnc32)c1`, the inhibition in [1] is 4.65%; in test [2] it was 3.34%; in test [3], 4.5%; in [4] it was 3.31%; in [5], 6.74%; in [6] it was 4.3%. Further, the inhibition in [7] is 8.25%; in [8], -4.95%; in test [9] it was 10.9%; in test [10] it was 2.1%; in test [11], 18.5%; in test [12] it was 4.02%. Also, the inhibition in test [13] was determined as 12.9%; in test [14], 2.64%; in test [15], 3.29%; in test [16] it was 6.75%; in test [17] it was 10.9%; in [18], 0.43%. Also, the inhibition worked out at 0.63% in test [19] and 5.23% in test [20].
